# Screens (PubChem BioAssay)
# Compounds with a hit are over-represented: about 14% of the library has one in this group of screens.
# HADH2 inh = HADH2 (human) dehydrogenase inhibition | Q99714 | recombinant HADH2, NADH fluorescence, beta-hydroxybutyryl-CoA | Potency, µM (series often up to 57.1 µM), inactives show at the top dose activity change, negative = inhibition, most hits filed as inhibitors | hit rate 3.4% among 73,000; note: potency is the fitted concentration of half-maximal effect; % is set by controls: 0 for no effect and ±100 for the full control effect; nearly all actives have a fitted effect of over 60% in size
# Target sequence (Q99714 whole entry, looked up, one chain of several): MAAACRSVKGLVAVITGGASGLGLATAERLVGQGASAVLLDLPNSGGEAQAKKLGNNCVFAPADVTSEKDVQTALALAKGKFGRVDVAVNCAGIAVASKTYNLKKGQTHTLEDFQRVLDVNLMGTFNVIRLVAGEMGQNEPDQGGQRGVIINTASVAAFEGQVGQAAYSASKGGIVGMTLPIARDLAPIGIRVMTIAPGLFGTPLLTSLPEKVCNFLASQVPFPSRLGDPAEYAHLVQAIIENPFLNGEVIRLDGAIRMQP
#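 Activity measured as NADH fluorescence gain (360/450 nm), taken as the change between first and last reads of a 4-min kinetic run. Conditions: pH 9.0 Tris buffer, 20 nM E. coli-expressed His-tagged enzyme, 1 mM NAD+, 90 uM beta-hydroxybutyryl-CoA; 15-min compound preincubation.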
# AID923 = qHTS Assay for Allosteric/Competitive Inhibitors of Caspase-1: Spectroscopic Profiling in AFC Spectral Region. hit rate 1.1% among 75,000. Potency, µM (highest dose often 57.5 µM), for the others: at the top dose fluorescence increase, most hits filed as activators. AID 923, 2007. compound fluorescence, AFC spectral region (405/520 nm); note: potency is the fitted concentration of half-maximal effect; 0% is about no effect
#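 Titrations up to 57 uM read every 20 sec for 3 min (405/520 nm) with 50 nM caspase 1 and 5 uM Ac-WEHD-AFC, pH 7.5 HEPES buffer. Fluorescence-vs-time intercept gave baseline, scaled against on-plate AFC standard.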
# HSD17B inh = blocks hydroxysteroid 17-beta dehydrogenase activity | Potency, µM (highest dose often 57.1 µM), for the others: top-dose activity change, negative = inhibition, actives largely listed as inhibitors | recombinant HSD17B10, NADH fluorescence kinetic | hit rate 7.6% among 75,000;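 note: the protocol describes HADH2 (HSD17B10) and not the HSD17B4 of the title; potency is the fitted concentration of half-maximal effect; % is set by controls: 0 for no effect and ±100 for the full control effect; nearly all actives have a fitted effect of over 70% in size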
#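 Activity followed as NADH fluorescence increase (ex 360, em 450 nm) every 30 seconds for 4 min, using final 90 uM beta-hydroxybutyryl CoA and 1 mM NAD+. Recombinant His-tagged enzyme, 20 nM, pH 9.0 Tris buffer, 15 min compound preincubation.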
# 4MU fluor = compound fluoresces in the 4-MU spectral region; max dye-equivalent concentration, M; AID 589; compound autofluorescence, 340/450 nm, 4-MU equivalents; stronger effect = higher value; hit rate 11% among 59,000; in the data active = max dye-equivalent concentration above about 10 nM; inconclusive = mostly about 1.1 nM to 9.6 nM
#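 Compounds in 100 mM Tris, pH 8.0, sat 15 min at room temperature before fluorescence was read at 340 nm excitation/450 nm emission; a per-plate six-point 4-MU standard curve converted signals to dye-equivalent concentration at each compound concentration.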
# A350 fluor = compound fluoresces in the Alexa 350 spectral region | Compound autofluorescence, 340/450 nm, Alexa 350 dye-equivalents; stronger effect = higher value | max dye-equivalent concentration, M | hit rate 11% among 59,000 | AID 590; in the data active = max dye-equivalent concentration above about 10 nM; inconclusive = mostly about 1.1 nM to 9.6 nM
# CRE-bla Fsk = alters forskolin-stimulated CRE reporter signaling in CHO cells; AID 662; CHO CRE-bla reporter (cAMP response element driving beta-lactamase), forskolin EC10, beta-lactamase ratio; hit rate 2.5% among 71,000; Potency, µM (top dose mostly 38.2 µM), for inactives: at the highest dose activity change, negative = inhibition, most hits filed as activators; active = well fitted activation curve with a large enough effect in the signal ratio, with a control signal flat, not every such curve was filed as active; inconclusive = small, poorly fitted or top-dose-only effect, or effect the other way, or a change in a side signal; the % refers to the signal ratio; note: potency is the fitted concentration of half-maximal effect; % of control where 0% means no effect
#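 qHTS titration format; CRE-bla CHO reporter; stimulus EC10 NKH 477, a water-soluble forskolin. Read: CCF4 460/530 nm ratio. Potency expressed as AC50 for activators or inhibitors.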
# Starred values were filed as active, the others as inactive; i = inactive; ? = inconclusive; . = no result given; [ ] = another dose, or the depositor's remark. Unless noted, calls come from the whole dose curve; as a rule, active = well fitted curve in the direction sought with a large enough effect; inconclusive = small, poorly fitted or top-dose-only effect, or another doubt; inactive = no such curve, though single readings can be large; an effect the other way counts as inactive or inconclusive.
SMILES,HADH2 inh,AID923,HSD17B inh,4MU fluor,A350 fluor,CRE-bla Fsk
O=C(O)C1C(C(=O)O)C(C(=O)O)C1C(=O)O (configuration not stated),6%[11.4 µM],0%[11.5 µM],8%[11.4 µM],i,i,3%[7.6 µM]
COc1c(O)cc2c(c1O)[C@@H]1O[C@@H](CO)[C@@H](O)[C@@H](O)[C@@H]1OC2=O,-4%[25.6 µM],-1%[25.7 µM],2%[25.6 µM],i,i,-4%[17.1 µM]
COC(=O)c1ccc(S(=O)(=O)N(Cc2cc3cc4c(cc3[nH]c2=O)OCO4)C2CCCCC2)cc1,9%,4%,?,5.5e-08M*,5e-08M*,-2%
CSc1nnc(-c2cccs2)n1-c1ccccc1,-16%,-2%,32µM*,i,i,28%
CCOc1ccc(C(C)(N)C(=O)O)cc1 (configuration not stated),-1%,3%,1%,i,i,1%
Cc1cc(C(=O)OCC(=O)N2CCOCC2)c2ccccc2n1,-8%,-1%,-14%,i,i,12%
O=C1C2C3c4ccccc4C(c4ccccc43)C2C(=O)N1Cc1ccco1 (configuration not stated),-24%[11.4 µM],1%,-7%,.,.,-7%[7.6 µM]
CC(=O)C1=C(O)C(=O)N(c2cc(C(C)(C)C)on2)C1c1ccc(C(C)C)cc1 (configuration not stated),-10%,1%,-1%,1.3e-08M*,1.2e-08M*,4%
Cc1ccc(NC(=O)COC(=O)c2ccc3c(c2)NC(=O)C2CCCN32)cc1 (configuration not stated),-25%,6%,?,?,?,8%
C=CC1=C(C)C2=Cc3c(C=C)c(C)c4[n]3[Sn+2][n]3c(c(C)c(CCC(=O)O)c3=CC3=NC(=C4)C(C)=C3CCC(=O)O)=CC1=N2,-8%,-4%,32µM*,.,.,-8%
COC(=O)C/C=C\[C@@H](C)[C@@H](/C=N\O[C@@H](C)CN1CCCCc2nc(C)c(C)cc21)NS(=O)(=O)c1ccc(C)cc1,0%[11.4 µM],-3%[11.5 µM],-5%[11.4 µM],.,.,.
O=C(c1ccco1)n1nc(-c2ccc(Cl)cc2)nc1NCc1ccco1,-3%,0%,36%,1.8e-08M*,1.6e-08M*,-13%
Nc1nc(-c2ccccc2)c(-c2ccccc2)c(-c2nc(N)nc(-c3ccccc3)c2-c2ccccc2)n1,5%[11.4 µM],-3%[11.5 µM],7%[11.4 µM],i,i,-2%[7.6 µM]
COCCNC(=O)c1c(N)n(/N=C/c2cccs2)c2nc3ccccc3nc12,.,.,.,4e-08M*,4.8e-08M*,.
NCCC[C@@H](CC(=O)N[C@@H]1CCNC[C@H]1C(=O)N[C@H](CC(=O)N[C@@H](CCC(=O)O)CC(=O)O)Cc1c[nH]c2ccccc12)NC(=O)C[C@H](CO)NC(=O)[C@@H]1CCCC[C@H]1N,12%,.,.,.,.,?
COc1c(C)cc(Br)cc1C(=O)Nc1cccc(-c2nc3ncccc3o2)c1,-5%,2%,342%,.,.,?
COc1nnc(-c2ccc(N3CCOCC3)c(NC(C)=O)c2)c2ccccc12,0%,-1%,10%,i,i,?
CC1CCCCN1C(=O)CSCC(=O)Nc1nc(-c2cccs2)cs1 (configuration not stated),-4%,0%,-9%,.,.,-6%
COc1ccc(C)cc1Nc1cc(C)nc2nc(C)nn12,0%,-2%,0%,.,.,10µM*
COc1ccc2[nH]c(C(=O)O)c(CCNC(C)=O)c2c1,25µM*,1%,25µM*,i,i,-5%
CC(=O)N(Cc1ccco1)C1(C(=O)NC2CCCCC2)CCCCC1,7%,1%,6%,i,i,-2%
C[C@]12CCC(=O)C=C1CCC1C2C(=O)C[C@]2(C)C1CC[C@]2(O)C(=O)CO (some centres not stated),.,0%,13µM*,.,.,.
CCOC(=O)c1[nH]c2ccccc2c1NC(=O)c1cc(OC)c(OC)c(OC)c1,-3%,0%,-9%,i,i,3.2µM*
O=C(CN1CCOCC1)NCc1ccccc1,-19%,-2%,-20%,?,?,?
